A number with no mark means an inactive call. Results filed as inconclusive are left out. Entries that show only a call come without a potency. Active and inactive are the calls of the source. Unless noted, the call rests on the fitted dose curve; in most records, active means well fitted curve in the direction sought with a large enough effect in the repeat runs; inconclusive means weak or mixed curves; inactive means no such curve, though single readings can be large; an effect the other way counts as inactive or inconclusive.
How the values were obtained:
[1] = qHTS assay to identify small molecule antagonists of the estrogen related receptor (ERR) signaling pathway from Tox21 library - cell viability counter screen (AID 1224834); further: nearly all actives have a fitted effect of over 30% in size; further: potency means the concentration at half of the fitted maximal effect
In short: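 CellTiter-Fluor fluorescence measured; ERR cells; 17.5 h compound incubation at 37 C; 30 min reagent step.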

[2] = target: Luciferin 4-monooxygenase (Photinus pyralis) (UniProt P08659); test: qHTS assay to identify small molecule inhibitors of firefly luciferase (AID 1224835); further: nearly all actives have a fitted effect of over 25% in size
In short: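 Biochemical qHTS: compounds run as interplate titrations against purified firefly enzyme, with D-luciferin and ATP each at its KM concentration. Light output recorded by CCD imaging.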

[3] = target: Nuclear receptor subfamily 1 group I member 3 (Homo sapiens) (UniProt Q14994); test: qHTS assay to identify small molecule antagonists of the constitutive androstane receptor (CAR) signaling pathway (AID 1224838);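 further: HepG2 cells stably expressing hCAR with CYP2B6 luciferase reporter stimulated by CITCO; nearly all actives have a fitted effect of over 40% in size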
In short: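 Reporter luminescence was quantified after 24 h exposure of hCAR/CYP2B6-2.2kb double-stable HepG2 cells to compounds at 15 concentrations in the presence of 50 nM CITCO final.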

[4] = target: Nuclear receptor subfamily 1 group I member 3 (Homo sapiens) (UniProt Q14994); test: qHTS assay to identify small molecule agonists of the constitutive androstane receptor (CAR) signaling pathway (AID 1224839);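 further: HepG2 cells stably carrying human CAR and a CYP2B6 luciferase reporter; nearly all actives have a fitted effect of over 15% in size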
In short: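 Cells were plated and incubated 4 hrs, then dosed with compounds at 15 concentrations. PK11195 was added to 0.75 uM final. After 24 hrs at 37 C, luciferase luminescence was measured.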

[5] = qHTS assay to identify small molecule agonists of the estrogen related receptor signaling pathway with the pleiotropic PPARgamma coactivator (PGC) from Tox21 10K library (AID 1224842); further: nearly all actives have a fitted effect of over 15% in size
In short: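 PGC/ERR reporter cell line, 2,000 cells per well, incubated 6 h at 37 C before 23 nL compound in DMSO was added. After 18 h at 37 C, One-Glo luminescence read following 30 min at room temperature.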

[6] = qHTS assay to identify small molecule agonists of the hypoxia (HIF-1) signaling pathway - cell viability counter screen (AID 1224844; calls by dose curve; further: nearly all actives have a fitted effect of over 50% in size)
In short: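 Multiplexed with the HRE beta-lactamase assay, this viability read used CellTiter-Glo luminescence (30 min, RT) on HRE-bla ME-180 cells treated 17 hrs with compounds in 0.5% dialyzed FBS medium.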

[7] = qHTS assay to identify small molecule agonists of the hypoxia (HIF-1) signaling pathway (AID 1224846; active means well fitted activation curve with a large enough effect in the signal ratio in the repeat runs, not every such curve was filed as active; the % refers to the signal ratio)
In short: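 Hypoxia-pathway activation was scored as increased beta-lactamase from an HRE-controlled reporter in ME-180 cells; plated at 2,000 cells per well with 0.5% dialyzed FBS, they were exposed 17 hrs to compounds and then given CCF4-AM.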

[8] = qHTS assay to identify small molecule agonists of H2AX - cell viability counter screen (AID 1224847; calls by dose curve; further: top concentration of the series differs between compounds; nearly all actives have a fitted effect of over 30% in size)
In short: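 Cytotoxicity counter screen in wild-type CHO-K1 cells: a 3 hr compound treatment at 37C across 15 concentrations, followed by CellTiter-Glo luminescence to gauge viable cells.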

[9] = qHTS assay to identify small molecule agonists of the estrogen related receptor (ERR) signaling pathway from Tox21 library (AID 1224849; calls by dose curve; further: nearly all actives have a fitted effect of over 15% in size); conditions: ERR reporter cell line, ONE-Glo luciferase, 18 h; at 92.4 µM (top of the series) unless noted
In short: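 Six hours post-seeding at 37 C/5% CO2, ERR cells receive DMSO-solubilised compounds; after 18 h at 37 C, ONE-Glo reagent is applied and luminescence recorded.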

[10] = qHTS RealTime-Glo MT Cell Viability Assay in HepG2 cells - 24 hour (AID 1224867); further: nearly all actives have a fitted effect of over 50% in size
In short: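 Viability was tracked continuously by NanoLuc luminescence from prosubstrate reduced by living HepG2 cells, at successive time points over 40 h of compound exposure. Cells with reagent were preincubated 5 h at 37 °C before compound addition.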

[11] = A CellTox Green Cytotoxicity Assay to monitor cytotoxicity in HEK293 cells - 0 hour (AID 1224869); further: nearly all actives have a fitted effect of over 50% in size
In short: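 Seeding of HEK293 cells together with cytotoxicity dye preceded a 5 h incubation at 37 C/5% CO2. Test compounds in DMSO were then added and fluorescence monitored across 40 h.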

[12] = qHTS RealTime-Glo MT Cell Viability Assay in HepG2 cells - 40 hour (AID 1224870); further: nearly all actives have a fitted effect of over 50% in size
In short: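 HepG2 cells (600/well) mixed with RealTime-Glo MT reagent, settled 5 h at 37 C/5% CO2 before compound addition. Nonlytic NanoLuc luminescence from viable-cell prosubstrate reduction read repeatedly during 40 h treatment at 37 C.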

[13] = qHTS assay to identify small molecule agonists of the constitutive androstane receptor (CAR) signaling pathway - cell viability counter screen (AID 1224836); further: nearly all actives have a fitted effect of over 45% in size
In short: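 Cells were seeded and incubated 4 hrs. Compounds were added across 15 concentrations together with PK11195 at 0.75 uM final. Plates were incubated 23 hrs at 37 C. CellTiter-Fluor was added and fluorescence measured.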

[14] = qHTS assay to identify small molecule antagonists of the constitutive androstane receptor (CAR) signaling pathway - cell viability counter screen (AID 1224837); further: nearly all actives have a fitted effect of over 45% in size
In short: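 Using CellTiter-Fluor, viability is scored in HepG2 cells stably carrying hCAR and a 2.2kb CYP2B6 reporter after 23 hr compound exposure across 15 concentrations, with CITCO present at 50 nM.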

[15] = qHTS assay to identify small molecule antagonists of the estrogen related receptor signaling pathway with the pleiotropic PPARgamma coactivator (PGC) from Tox21 10K library - cell viability counter screen (AID 1224840; active means well fitted cell-killing curve with a large enough effect in the repeat runs, not every such curve was filed as active; further: nearly all actives have a fitted effect of over 40% in size)
In short: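 Here the PGC/ERR cells serve as a cytotoxicity control: they are exposed to compounds for 17.5 hours at 37 C, and live-cell signal is quantified using CellTiter-Fluor fluorescence.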

[16] = target: Thyrotropin receptor (Homo sapiens) (UniProt P16473); test: qHTS assay to identify small molecule agonists of the thyroid stimulating hormone receptor (TSHR) signaling pathway (AID 1224843; calls by dose curve; further: nearly all actives have a fitted effect of over 45% in size; further: potency means the concentration at half of the fitted maximal effect)
In short: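 Steps: seed 800 TSHR-HEK293 cells per well; add test compound and hold 30 min at ambient temperature; dispense cAMP-d2 then anti-cAMP cryptate; incubate 1 h at ambient; measure fluorescence intensity.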

[17] = qHTS assay to identify small molecule agonists of H2AX (AID 1224845; active means well fitted activation curve with a large enough effect in the signal ratio in the repeat runs, not every such curve was filed as active; the % refers to the signal ratio)
In short: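 Wild-type CHO-K1 cells, plated overnight, exposed 3hr at 37C to 15 concentrations (0.76% DMSO final). Lysed, then HTRF anti-pH2AX (S139) cryptate and anti-H2AX-d2 antibodies, 24 hr room temperature; 665/620 nm emission read.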

[18] = qHTS RealTime-Glo MT Cell Viability Assay in HEK293 cells - 32 hour (AID 1224868); further: nearly all actives have a fitted effect of over 50% in size; further: potency means the concentration at half of the fitted maximal effect
In short: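 Viability tracked continuously by luminescence as live cells reduce a prosubstrate for NanoLuc; HEK293 cells preincubated 5 h, compound-treated at 37 C, and read at 0, 8, 16, 24, 32 and 40 h.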

[19] = qHTS assay to identify small molecule antagonists of the estrogen related receptor signaling pathway with the pleiotropic PPARgamma coactivator (PGC) from Tox21 10K library (AID 1224841; call rule not given here; further: potency means the concentration at half of the fitted maximal effect)
In short: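 Each well held 2,000 PGC/ERR cells, pre-incubated six hours (37 C, 5% CO2). Test substances in DMSO were added by pin tool and left for 18 h at 37 C before luciferase detection by One-Glo.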

[20] = qHTS assay to identify small molecule antagonists of the estrogen related receptor (ERR) signaling pathway from Tox21 library (AID 1224848); further: nearly all actives have a fitted effect of over 50% in size; further: potency means the concentration at half of the fitted maximal effect
In short: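 Luminescent reporter read-out (ONE-Glo) from NTP's ERR cell line after 18 h treatment at 37 C with DMSO-dissolved Tox21 compounds; cells pre-plated 6 h beforehand at 2,000 per well.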

Chain of Nuclear receptor subfamily 1 group I member 3 (Homo sapiens) (Q14994 whole entry, looked up): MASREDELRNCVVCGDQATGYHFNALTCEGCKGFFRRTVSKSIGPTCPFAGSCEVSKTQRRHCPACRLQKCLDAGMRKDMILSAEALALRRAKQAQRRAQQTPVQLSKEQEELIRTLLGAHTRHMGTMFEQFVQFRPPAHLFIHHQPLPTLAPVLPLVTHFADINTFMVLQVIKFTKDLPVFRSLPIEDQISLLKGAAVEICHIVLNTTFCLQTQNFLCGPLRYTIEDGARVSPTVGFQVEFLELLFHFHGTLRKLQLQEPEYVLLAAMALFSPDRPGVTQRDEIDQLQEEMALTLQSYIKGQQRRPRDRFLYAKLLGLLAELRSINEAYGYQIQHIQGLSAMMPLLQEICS
Chain of Thyrotropin receptor (Homo sapiens) (P16473 whole entry, looked up): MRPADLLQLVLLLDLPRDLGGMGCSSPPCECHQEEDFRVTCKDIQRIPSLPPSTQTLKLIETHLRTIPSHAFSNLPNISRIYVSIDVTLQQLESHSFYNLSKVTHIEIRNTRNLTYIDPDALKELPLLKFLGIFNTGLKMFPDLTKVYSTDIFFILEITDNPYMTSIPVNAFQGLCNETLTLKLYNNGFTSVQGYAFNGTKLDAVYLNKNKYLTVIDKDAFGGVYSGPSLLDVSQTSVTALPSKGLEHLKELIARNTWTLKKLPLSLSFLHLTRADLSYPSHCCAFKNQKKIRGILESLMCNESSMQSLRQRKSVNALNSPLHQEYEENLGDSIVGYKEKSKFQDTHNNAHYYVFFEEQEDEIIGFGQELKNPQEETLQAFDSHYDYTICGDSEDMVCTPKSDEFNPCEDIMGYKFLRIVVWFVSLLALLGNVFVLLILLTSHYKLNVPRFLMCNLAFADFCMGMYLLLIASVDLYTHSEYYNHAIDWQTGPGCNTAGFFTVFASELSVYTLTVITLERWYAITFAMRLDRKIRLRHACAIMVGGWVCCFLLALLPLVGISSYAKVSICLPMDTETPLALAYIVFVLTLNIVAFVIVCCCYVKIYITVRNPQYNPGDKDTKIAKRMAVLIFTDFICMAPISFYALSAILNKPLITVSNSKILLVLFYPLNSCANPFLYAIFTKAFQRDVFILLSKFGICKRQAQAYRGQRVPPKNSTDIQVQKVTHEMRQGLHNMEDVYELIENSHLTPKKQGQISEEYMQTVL
Chain of Luciferin 4-monooxygenase (Photinus pyralis) (P08659 whole entry, looked up): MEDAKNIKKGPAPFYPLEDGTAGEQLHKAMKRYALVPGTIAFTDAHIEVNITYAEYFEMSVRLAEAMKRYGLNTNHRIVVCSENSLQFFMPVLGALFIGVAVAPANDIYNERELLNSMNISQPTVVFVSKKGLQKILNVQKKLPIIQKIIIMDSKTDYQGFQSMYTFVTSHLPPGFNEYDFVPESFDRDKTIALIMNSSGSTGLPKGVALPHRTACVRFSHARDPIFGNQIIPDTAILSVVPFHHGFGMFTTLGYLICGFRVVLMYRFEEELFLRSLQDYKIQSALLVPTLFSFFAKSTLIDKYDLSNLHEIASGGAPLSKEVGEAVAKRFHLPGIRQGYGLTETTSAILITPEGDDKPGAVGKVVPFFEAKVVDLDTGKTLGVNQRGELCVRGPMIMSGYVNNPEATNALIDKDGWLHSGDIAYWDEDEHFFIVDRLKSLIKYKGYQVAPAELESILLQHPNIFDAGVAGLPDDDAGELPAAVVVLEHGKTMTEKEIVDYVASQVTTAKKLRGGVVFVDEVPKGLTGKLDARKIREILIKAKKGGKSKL

SMILES	Potency [1]	Potency [2]	Potency [3]	Potency [4]	outcome [5]	Potency [6]	outcome [7]	Potency [8]	activity change, positive = activation [9]	Potency [10]	Potency [11]	Potency [12]	Potency [13]	Potency [14]	Potency [15]	Potency [16]	Potency [17]	Potency [18]	Potency [19]	Potency [20]
CCN(CC)C(=O)[C@@H]1C=C2c3cccc4[nH]cc(c34)C[C@H]2N(C)C1	80 µM (active)	inactive	inactive	inactive	inactive	inactive	inactive	inactive	-24.6% [at 240 µM]	inactive	inactive	inactive	–	–	–	–	–	–	–	–
CN/C(=N\[N+](=O)[O-])NCC1CCOC1 (stereo not drawn)	inactive	–	inactive	inactive	–	–	inactive	inactive	–	–	inactive	inactive	inactive	inactive	inactive	inactive	inactive	inactive	–	–
CCC(C)(C)c1cc(-n2nc3ccccc3n2)c(O)c(C(C)(C)CC)c1	–	inactive	inactive	inactive	inactive	–	inactive	inactive	-66.5%	inactive	inactive	inactive	–	–	–	inactive	inactive	22.2 µM (active)	49.3 µM (active)	39.2 µM (active)
Nc1c(Br)cc([N+](=O)[O-])cc1[N+](=O)[O-]	–	inactive	inactive	–	inactive	inactive	inactive	–	-26.5%	inactive	inactive	inactive	inactive	inactive	inactive	inactive	inactive	inactive	inactive	–
O=c1oc2ccccc2c(O)c1C1CCCc2ccccc21 (stereo not drawn)	inactive	–	inactive	inactive	inactive	–	inactive	inactive	-20.9%	inactive	inactive	inactive	inactive	inactive	inactive	–	inactive	inactive	54.5 µM (active)	–
CC(C)(C)NCC(O)c1cc(Cl)c(N)c(Cl)c1 (stereo not drawn)	–	inactive	–	–	inactive	–	inactive	inactive	6.3% [at 42.5 µM]	inactive	inactive	inactive	–	–	inactive	2.1 nM (active)	inactive	inactive	inactive	inactive
O=[N+]([O-])c1cccc2c([N+](=O)[O-])cccc12	61.4 µM (active)	inactive	inactive	–	inactive	inactive	inactive	–	-66%	inactive	inactive	inactive	–	–	–	inactive	inactive	49.2 µM (active)	34.6 µM (active)	30.8 µM (active)
O=C1OC(CCN2CCCCC2)OC1(c1ccccc1)c1ccccc1 (stereo not drawn)	inactive	inactive	inactive	inactive	–	inactive	inactive	inactive	–	inactive	inactive	inactive	–	–	inactive	inactive	–	inactive	–	–
O=C1CN=C(c2ccccc2)c2cc([N+](=O)[O-])ccc2N1	inactive	inactive	–	–	–	inactive	inactive	inactive	–	inactive	inactive	inactive	–	–	inactive	inactive	inactive	inactive	inactive	inactive

Reference: PubChem BioAssay (Tox21)
